# Screening results (PubChem)
# Shown are actives, neighbours in structure and some others; about 7.1% of the full set was active somewhere.
# SW480 rereplic = inducers of DNA re-replication in SW480 colon cancer cells. 340,000 compounds, 1.8% hits. Potency, µM (highest dose often 46.1 µM), most hits filed as activators. SW480 DNA re-replication, Hoechst DNA content imaging, 48 h. AID 624297; also: nearly all actives have a fitted effect of over 55% in size
#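 Hoechst fluorescence of nuclei (405 nm excitation, 500-530 nm emission) measured by plate-scanning imager after 48 hr compound exposure at 37 C; re-replication scored as increased number of nuclei with elevated intensity.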
# IL-1B inflam inh = inflammasome signaling inhibition, IL-1 beta readout; THP-1 LPS/ATP IL-1B secretion, AlphaLISA, 16 h; active compounds read low; AID 743279; activity change, % at 57.5 µM; 360,000 compounds, 4.7% hits; in the data active = activity change below about -50%; inconclusive = mostly about -30% to -49%
#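 THP-1 cells pretreated 1 hr with compounds (up to 57.5 uM final), then stimulated with LPS (250 ng/mL final) plus ATP (1.25 mM final); secreted IL-1B measured by AlphaLISA after 16 hr, decreased signal indicating inhibition.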
# S2 tox = cell viability loss in ATXN counter-screen | 400,000 compounds, 0.49% hits | Potency, µM (doses to about 56.7 µM), actives largely listed as cytotoxic | S2 cells (HEK-293 line with an ATXN2-luciferase reporter) viability, CellTiter-Fluor protease fluorescence, 24 h; also: nearly all actives have a fitted effect of over 40% in size
# PINK1 modulator = modulators of PINK1 expression | PINK1 immunofluorescence, high-content cytometry, 24 h | Potency, µM (top dose mostly 76.6 µM), usual class: activators | 410,000 compounds, 0.2% hits; active = well fitted activation curve with a large enough effect; inconclusive = small, poorly fitted or top-dose-only effect; cell line not stated here; also: nearly all actives have a fitted effect of over 65% in size
#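 PINK1 protein level read as immunofluorescence by microplate cytometer in a fixed, stained stable cell line after 24 h exposure to five compound concentrations, with CCCP as control.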
# ATXN2 expr inh = inhibitors of ATXN2 expression; 360,000 compounds, 0.72% hits; HEK-293 ATXN2-luciferase reporter, luminescence, 24 h; AID 1745845; Potency, µM (doses to about 57 µM), most hits filed as inhibitors; also: nearly all actives have a fitted effect of over 55% in size
#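 qHTS (up to 57 uM final) was run with 24 h compound exposure of reporter cells at 37 °C. Each well was multiplexed: SteadyGlo luminescence measured ATXN2-luciferase expression after a fluorogenic Gly-Phe-AFC viability readout (25 uM final).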
# MCF10A rerep = DNA re-replication induction in MCF 10a cells; MCF 10A DNA re-replication, Hoechst nuclear intensity, 48 h; Potency, µM (top dose mostly 46.1 µM), actives largely listed as activators; 350,000 compounds, 2.9% hits; also: nearly all actives have a fitted effect of over 50% in size
# A number is an active result; - = inactive; ? = inconclusive; . = no result given; [ ] = remark or other dose. Unless noted, calls follow the shape of the dose curve; as a rule, active = well fitted curve in the direction sought with a large enough effect; inconclusive = small, poorly fitted or top-dose-only effect, or another doubt; inactive = no such curve, though single readings can be large; an effect the other way counts as inactive or inconclusive.
SMILES,SW480 rereplic,IL-1B inflam inh,S2 tox,PINK1 modulator,ATXN2 expr inh,MCF10A rerep
COCCNC(=S)N(CCc1c(C)[nH]c2ccc(F)cc12)Cc1cccs1,-,?,?,?,-,-
NC1CCc2ccccc21 (centres undefined),.,.,.,-,.,.
COc1ccc(CNCc2ccc3c(c2)n(C)c(=O)n3C)cc1,.,.,-,-,-,.
O=c1c(-c2ccco2)nc2ccccc2n1C(CCc1ccccc1)c1nc2ccccc2[nH]1 (centres undefined),.,-,.,.,.,.
COc1ccc(OC)c(NC(=O)CN(C)S(=O)(=O)c2ccc(C(=O)N3CCOCC3)s2)c1,.,.,-,-,-,.
O=c1[nH]nc(Cc2ccc(-c3ccc(Cl)cc3)o2)c2ccccc12,?,-,-,-,-,8.2µM
Cc1cc(C(=O)CCl)c(C)n1CCc1ccc(Cl)cc1,5.17µM,-96.2,?,-,25.1µM,16.4µM
COC(=O)c1ccccc1NC(=O)c1cc2nc(-c3ccccc3)cc(-c3ccccc3)n2n1,.,.,-,-,-,.
CCOC(=O)c1ccc(NC(=O)CCc2nc3cccnc3n2Cc2cccs2)cc1,.,.,-,-,-,.
CCC(c1nc2ccccc2[nH]1)n1c(=O)c(-c2ccco2)nc2ccccc21 (centres undefined),.,-66,.,.,.,.
CC1=C(C(=O)Nc2cc3cn[nH]c3cc2F)C(c2ccc(Cl)cc2F)N=C(c2ccnc(Cl)c2)N1 (centres undefined),.,.,.,.,-,.
CCC(C#CCN1CCCCC1)(CC)OCCC#N,-,-,-,-,-,-
CCc1ccc(-c2nc(CN3CCCC(C(=O)NCCc4ccc(OC)c(OC)c4)C3)c(C)o2)cc1 (centres undefined),-,-59,?,-,-,?
O=C(CSc1ncccc1C(=O)O)c1ccccc1F,-,-,-,-,-,-
CC(=O)c1ccc(F)c(-c2cc(C)cc3c2OC(CNC(=O)C(C)n2nc(C)cc2C)C3)c1 (centres undefined),.,.,?,-,.,.
CCOC(=O)C1CCN(C(=O)CNC(=O)Cn2c(C)cc3ccccc3c2=O)CC1,-,-,-,-,-,?
CCOP(=O)(OCC)C(Nc1ccccc1)c1cccnc1 (centres undefined),-,-,-,-,.,-
CC(C)C[C@H](NC(=O)N1CCn2c1nc1ccccc12)C(=O)NCCc1ccccc1,-,-51,-,-,-,-
CCOc1ccc(NC(=O)Cn2c(=O)c(CNc3ccc(OC)cc3)cc3ccc(OC)cc32)cc1,.,.,-,-,-,.
CCOC(=O)c1cc(-c2ccc(OC)cc2)n(CCC(=O)Nc2ccccc2OC)c1C,.,.,?,-,?,.
CN(C)c1ccc(CNC(=O)Cc2ccc(NC(=O)N3CCCCc4ccccc43)cc2)cc1,.,.,-,-,-,.
COc1ccc2c(c1)CC(N1CCN(C)CC1)c1cc(OC)ccc1S2 (centres undefined),?,-93.2,?,-,28.2µM,?
CCN(CC)c1ccc(-c2nc(-c3ccco3)no2)cc1[N+](=O)[O-],.,.,-,-,-,.
CCO[C@@H]1OC(C(=O)NCc2ccccc2)=C[C@H](c2ccc(C(F)(F)F)cc2)[C@H]1CCCO,?,-57,?,-,?,2.9µM
CNS(=O)(=O)c1cn(CC(=O)N2CCN(c3cc(C)ccc3C)CC2)cc1S(=O)(=O)NC,.,.,.,-,.,.
SMILES,SW480 rereplic,IL-1B inflam inh,S2 tox,PINK1 modulator,ATXN2 expr inh,MCF10A rerep
COc1ccc(OC)c(-c2csc(NC(=O)Cc3ccccc3OC)n2)c1,-,?,-,-,-,-
COC(=O)c1ccc(/C(O)=C(\C#N)c2nc3ccccc3s2)cc1,-,-77.4,-,?,-,-
O=C(Cn1cc(S(=O)(=O)N2CCN(c3ccccc3F)CC2)c2ccccc2c1=O)NCCCN1CCCCCC1,21µM,-61,?,-,?,?
C=CS(=O)(=O)c1c2cc(OC)ccc2nc2ccc(OC)cc12,21µM,-98,.,-,?,?
O=C(Nc1nnc([C@H]2C[C@H](O)[C@@H](CO)O2)s1)c1ccccc1F,.,-,-,-,-,.
C=CCc1cccc(/C=N/NC(=O)CNc2ccccc2OC)c1O,16µM,-,-,-,?,?
CCOc1ccc(CC(=O)N2CCN=C2SCc2ccc([N+](=O)[O-])cc2)cc1,-,-97,-,-,-,-
CCC1Nc2ncnc(N3CCc4ccccc4C3)c2N(Cc2ccc(Br)cc2)C1=O (centres undefined),.,-95,?,-,?,.
CCCc1cc(N2CCN(c3cc(Cl)ccc3C)CC2)n2cnnc2n1,.,.,-,-,-,.
COc1nc(-c2ccccc2)nc(-c2ccccc2)c1C,-,-,-,?,-,23µM
Cc1ccc2sc(N(CCCN(C)C)C(=O)c3ccc(Br)s3)nc2c1C,-,-101.1,.,-,20µM,13µM
Cc1cc(NC(=O)CSc2ccc(-c3nc4cc(C)c(C)cc4[nH]3)cn2)no1,?,-,?,-,-,0.18µM
Cc1ccc(S(=O)(=O)N(c2cccc(C(F)(F)F)c2)C2C=CS(=O)(=O)C2)cc1 (centres undefined),?,-91,-,.,-,23µM
CCOc1ccc(-n2c(C)cc(/C=C3/C(=N)N4C(=NC3=O)SN=C4S(C)(=O)=O)c2C)cc1,-,-,?,-,.,14.6µM
O=C(CN(c1cccc(C(F)(F)F)c1)S(=O)(=O)c1ccc(Cl)c([N+](=O)[O-])c1)NCc1ccc(F)cc1,?,-99,32µM,-,?,2.9µM
CCc1ccccc1N1CC(c2nc3ccccc3n2CCC2CCCCC2)CC1=O (centres undefined),.,.,28.2µM,-,?,.
O=C(CSc1ccccc1C(=O)NCc1ccccc1)NC1CCCCCCC1,-,-101,?,-,-,-
COc1cccc(C(=O)N2CC(=O)Nc3ccc(C)cc3C2c2ccc(F)cc2)c1OC (centres undefined),.,.,-,-,-,.
COc1ccc(-c2cc3c(=O)n(CC(=O)Nc4ccc(Cl)cc4)ncn3n2)cc1,-,-,-,-,-,-
Cc1ccc(-c2ccc(=O)n(Cc3cc(C)ccc3C)n2)cc1,?,?,-,-,-,?
Cc1ccc(Cn2c(C(CO)Nc3nc(-c4ccc(F)cc4)cs3)nc3ccccc32)cc1 (centres undefined),-,-69.3,.,-,?,?
COc1cccc(N2CC(O)=C(c3nc4ccccc4s3)C2=N)c1,3.66µM,-,-,-,.,?
CCCCC[C@@H](C)N1C[C@@H](COCc2ccccc2)Oc2cc(N3CC[C@@H](N(C)C)C3)ccc2S1(=O)=O,.,-89,28µM,-,?,.
CSc1ccc(C(=O)C2CCCN(C(=O)c3cc4cc(F)ccc4[nH]3)C2)cc1 (centres undefined),?,-62.8,-,-,-,-
COc1ccccc1C(=O)N(Cc1ccco1)Cc1ccccc1F,.,.,.,-,.,.
